Among the data in publication PMC7862700, “An all-to-all approach to the identification of sequence-specific readers for epigenetic DNA modifications on cytosine” are binding signal values, retold here.

What all share (assay): DAPPL (digital affinity profiling via proximity ligation, sequencing); 10 mM Tris-HCl pH 7.5, 50 mM NaCl, 1 mM DTT, 4% glycerol, room temperature, 30 min; GST-TFs on glutathione beads, 16-mer random dsDNA library, 0.1% formaldehyde crosslink after washing; high values mean tight binding
Conditions in all cases: protein: recombinant; tags: N-terminal GST; dsDNA, one strand shown

One assay concerns the target T1, FLI1 (Homo sapiens, UniProt Q01543 1-452).
T1 sequence: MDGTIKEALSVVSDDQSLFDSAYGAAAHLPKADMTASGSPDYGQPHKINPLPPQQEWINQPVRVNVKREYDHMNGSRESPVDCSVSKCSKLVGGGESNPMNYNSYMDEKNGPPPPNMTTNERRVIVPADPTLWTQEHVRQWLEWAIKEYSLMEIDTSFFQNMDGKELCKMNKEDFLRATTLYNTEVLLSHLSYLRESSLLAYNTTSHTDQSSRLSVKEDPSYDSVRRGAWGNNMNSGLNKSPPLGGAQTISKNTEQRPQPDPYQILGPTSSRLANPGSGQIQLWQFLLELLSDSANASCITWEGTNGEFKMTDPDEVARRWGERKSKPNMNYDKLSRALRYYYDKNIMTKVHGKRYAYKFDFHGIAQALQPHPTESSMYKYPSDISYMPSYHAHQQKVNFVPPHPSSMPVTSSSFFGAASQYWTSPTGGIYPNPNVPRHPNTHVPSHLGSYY
In outline:
(§1)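 Human transcription factors were made in yeast as GST fusions, captured on glutathione beads and barcoded with DNA. With a tag-only sample included, the pool was incubated with 200 nmole of a random double-stranded 16-mer DNA library in Tris/NaCl/DTT/glycerol buffer at room temperature for 30 min, then crosslinked with 0.1% formaldehyde after washing, ligated by proximity, amplified and sequenced. For binding signal, each hexamer's read frequency for a factor is divided by its frequency for the tag-only sample.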

The next assay has as its target T2, ELK1 (Homo sapiens, UniProt P19419 1-428).
T2 sequence: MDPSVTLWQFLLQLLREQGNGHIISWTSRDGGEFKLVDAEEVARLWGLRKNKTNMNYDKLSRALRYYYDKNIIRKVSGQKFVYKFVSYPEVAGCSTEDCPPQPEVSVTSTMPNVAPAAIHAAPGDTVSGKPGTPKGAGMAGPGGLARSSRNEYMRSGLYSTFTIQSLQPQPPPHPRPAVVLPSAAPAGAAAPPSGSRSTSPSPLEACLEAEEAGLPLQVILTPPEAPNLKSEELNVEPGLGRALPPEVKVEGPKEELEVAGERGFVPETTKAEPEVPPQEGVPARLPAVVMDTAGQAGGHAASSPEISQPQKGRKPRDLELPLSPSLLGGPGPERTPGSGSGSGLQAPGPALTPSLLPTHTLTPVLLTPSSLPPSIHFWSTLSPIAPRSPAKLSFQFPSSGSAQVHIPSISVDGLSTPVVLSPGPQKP
In outline: as §1

For another assay, the target named is T3, GABPA (Homo sapiens, UniProt Q06546 1-454).
T3 sequence: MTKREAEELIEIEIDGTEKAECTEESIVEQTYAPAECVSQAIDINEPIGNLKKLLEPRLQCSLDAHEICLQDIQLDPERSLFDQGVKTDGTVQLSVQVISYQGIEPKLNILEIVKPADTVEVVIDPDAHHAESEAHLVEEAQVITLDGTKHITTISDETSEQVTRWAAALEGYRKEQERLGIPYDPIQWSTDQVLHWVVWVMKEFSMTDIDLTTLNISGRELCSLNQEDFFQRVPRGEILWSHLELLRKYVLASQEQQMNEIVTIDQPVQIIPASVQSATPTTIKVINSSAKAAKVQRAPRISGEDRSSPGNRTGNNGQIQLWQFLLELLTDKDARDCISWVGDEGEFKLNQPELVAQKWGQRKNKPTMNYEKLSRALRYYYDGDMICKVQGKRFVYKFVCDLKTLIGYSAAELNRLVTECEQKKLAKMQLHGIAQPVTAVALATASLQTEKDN
A digest of the protocol:
as §1

In the next assay the target is T4, ERG (Homo sapiens, UniProt P11308 1-479).
T4 sequence: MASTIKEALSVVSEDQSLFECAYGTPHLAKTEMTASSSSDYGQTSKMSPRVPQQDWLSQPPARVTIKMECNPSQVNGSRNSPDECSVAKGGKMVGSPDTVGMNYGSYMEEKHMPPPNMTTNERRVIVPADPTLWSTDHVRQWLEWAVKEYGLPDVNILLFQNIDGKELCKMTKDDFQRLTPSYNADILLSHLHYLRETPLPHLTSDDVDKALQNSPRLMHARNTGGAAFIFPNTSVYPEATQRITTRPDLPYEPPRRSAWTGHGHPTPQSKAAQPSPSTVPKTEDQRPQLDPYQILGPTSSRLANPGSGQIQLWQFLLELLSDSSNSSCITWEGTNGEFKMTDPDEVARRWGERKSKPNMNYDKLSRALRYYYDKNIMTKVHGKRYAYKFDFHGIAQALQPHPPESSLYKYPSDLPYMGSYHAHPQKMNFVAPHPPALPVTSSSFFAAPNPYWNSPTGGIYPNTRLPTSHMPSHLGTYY
A digest of the protocol: as §1

The next assay concerns the target ELF1 (Homo sapiens, UniProt P32519 1-619). In outline:
as §1

The target in the next assay is T5, EHF (Homo sapiens, UniProt Q9NZC4 1-300).
T5 sequence: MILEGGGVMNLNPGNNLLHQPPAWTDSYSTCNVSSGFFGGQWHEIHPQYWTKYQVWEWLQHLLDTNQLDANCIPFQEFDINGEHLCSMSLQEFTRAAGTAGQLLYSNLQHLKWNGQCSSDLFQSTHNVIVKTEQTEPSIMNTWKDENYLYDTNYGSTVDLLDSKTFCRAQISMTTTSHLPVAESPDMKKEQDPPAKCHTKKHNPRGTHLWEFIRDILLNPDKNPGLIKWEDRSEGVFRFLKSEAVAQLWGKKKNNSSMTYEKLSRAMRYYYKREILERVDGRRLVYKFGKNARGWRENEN
A digest of the protocol:
as §1

The target of the next assay is SPI1 (Homo sapiens, UniProt P17947 1-270). A digest of the protocol: as §1
The next assay has as its target T6, ELK3 (Homo sapiens, UniProt P41970 1-407).
T6 sequence: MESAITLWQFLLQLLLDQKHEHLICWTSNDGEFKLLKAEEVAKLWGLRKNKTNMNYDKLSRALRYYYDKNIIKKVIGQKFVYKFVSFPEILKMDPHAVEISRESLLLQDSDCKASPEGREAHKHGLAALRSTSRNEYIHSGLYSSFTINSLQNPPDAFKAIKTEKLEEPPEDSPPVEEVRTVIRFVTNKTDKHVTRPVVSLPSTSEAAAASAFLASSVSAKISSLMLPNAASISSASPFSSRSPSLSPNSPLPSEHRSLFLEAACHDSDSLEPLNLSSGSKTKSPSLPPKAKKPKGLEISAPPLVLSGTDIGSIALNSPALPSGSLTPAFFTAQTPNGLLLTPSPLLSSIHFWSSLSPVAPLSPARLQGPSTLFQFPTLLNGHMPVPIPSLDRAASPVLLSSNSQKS
A digest of the protocol: as §1

In another assay the target is T7, FEV (Homo sapiens, UniProt Q99581 1-238).
T7 sequence: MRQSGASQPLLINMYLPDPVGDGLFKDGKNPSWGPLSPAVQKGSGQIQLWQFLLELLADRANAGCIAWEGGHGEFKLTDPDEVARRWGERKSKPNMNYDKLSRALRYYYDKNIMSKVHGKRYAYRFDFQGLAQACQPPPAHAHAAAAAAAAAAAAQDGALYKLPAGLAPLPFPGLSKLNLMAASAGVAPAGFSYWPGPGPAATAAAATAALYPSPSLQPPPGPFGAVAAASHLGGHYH
In outline:
as §1

The next assay addresses ETV5 (Homo sapiens, UniProt P41161 1-510). In outline:
as §1

In a further assay the target is T8, SPIC (Homo sapiens, UniProt Q8N5J4 1-248).
T8 sequence: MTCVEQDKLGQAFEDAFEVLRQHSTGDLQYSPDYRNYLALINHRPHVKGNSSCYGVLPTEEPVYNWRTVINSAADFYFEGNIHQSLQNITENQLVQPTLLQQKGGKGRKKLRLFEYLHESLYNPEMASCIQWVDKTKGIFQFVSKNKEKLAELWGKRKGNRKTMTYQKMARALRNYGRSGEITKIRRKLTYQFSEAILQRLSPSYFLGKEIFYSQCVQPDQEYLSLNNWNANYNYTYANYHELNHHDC
In outline: as §1

The target of a further assay is ELF4 (Homo sapiens, UniProt Q99607 1-663). In outline:
as §1

In the next assay the target is T9, ELK4 (Homo sapiens, UniProt P28324-2 1-405).
T9 sequence: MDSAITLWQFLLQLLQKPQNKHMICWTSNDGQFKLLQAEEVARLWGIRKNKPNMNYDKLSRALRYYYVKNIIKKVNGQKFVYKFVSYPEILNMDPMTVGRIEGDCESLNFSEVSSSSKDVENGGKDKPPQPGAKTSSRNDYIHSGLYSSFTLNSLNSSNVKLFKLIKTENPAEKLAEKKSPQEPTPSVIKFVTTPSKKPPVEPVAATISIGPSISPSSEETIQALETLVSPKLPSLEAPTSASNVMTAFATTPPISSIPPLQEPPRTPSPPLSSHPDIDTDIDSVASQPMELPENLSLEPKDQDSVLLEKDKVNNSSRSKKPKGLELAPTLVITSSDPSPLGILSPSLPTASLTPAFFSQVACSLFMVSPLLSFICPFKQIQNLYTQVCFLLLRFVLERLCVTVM
A digest of the protocol:
as §1

The target of a further assay is T10, ELF3 (Homo sapiens, UniProt P78545 1-371).
T10 sequence: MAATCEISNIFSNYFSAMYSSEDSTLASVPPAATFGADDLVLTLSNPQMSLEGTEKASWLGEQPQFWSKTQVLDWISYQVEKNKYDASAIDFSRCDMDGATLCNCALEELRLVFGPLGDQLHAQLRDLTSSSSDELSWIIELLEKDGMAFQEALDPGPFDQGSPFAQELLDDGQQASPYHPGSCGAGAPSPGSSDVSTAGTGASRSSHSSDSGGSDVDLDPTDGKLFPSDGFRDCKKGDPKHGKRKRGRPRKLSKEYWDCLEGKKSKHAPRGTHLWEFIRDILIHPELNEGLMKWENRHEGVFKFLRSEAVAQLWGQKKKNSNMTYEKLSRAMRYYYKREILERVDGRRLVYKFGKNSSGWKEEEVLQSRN
A digest of the protocol: as §1

In the next assay the target is ETV1 (Homo sapiens, UniProt P50549 1-477). A digest of the protocol: as §1
Chain of ETV1 (P50549 whole entry): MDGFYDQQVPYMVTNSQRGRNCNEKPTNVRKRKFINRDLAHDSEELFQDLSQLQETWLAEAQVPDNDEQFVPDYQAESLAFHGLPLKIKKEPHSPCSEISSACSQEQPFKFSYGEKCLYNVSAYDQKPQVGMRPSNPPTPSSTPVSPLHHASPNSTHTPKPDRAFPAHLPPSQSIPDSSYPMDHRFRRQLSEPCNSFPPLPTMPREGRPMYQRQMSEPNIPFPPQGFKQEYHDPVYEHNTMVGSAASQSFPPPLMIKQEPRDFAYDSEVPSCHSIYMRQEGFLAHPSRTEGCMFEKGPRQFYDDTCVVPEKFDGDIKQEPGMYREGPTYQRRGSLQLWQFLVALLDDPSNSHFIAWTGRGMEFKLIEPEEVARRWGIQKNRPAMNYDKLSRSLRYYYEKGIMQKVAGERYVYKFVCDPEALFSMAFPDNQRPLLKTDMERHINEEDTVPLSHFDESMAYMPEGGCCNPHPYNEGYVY
A further assay has as its target SPIB (Homo sapiens, UniProt Q01892 1-262). In outline:
as §1

A further assay deals with T11, ETV2 (Homo sapiens, UniProt O00321 1-342).
T11 sequence: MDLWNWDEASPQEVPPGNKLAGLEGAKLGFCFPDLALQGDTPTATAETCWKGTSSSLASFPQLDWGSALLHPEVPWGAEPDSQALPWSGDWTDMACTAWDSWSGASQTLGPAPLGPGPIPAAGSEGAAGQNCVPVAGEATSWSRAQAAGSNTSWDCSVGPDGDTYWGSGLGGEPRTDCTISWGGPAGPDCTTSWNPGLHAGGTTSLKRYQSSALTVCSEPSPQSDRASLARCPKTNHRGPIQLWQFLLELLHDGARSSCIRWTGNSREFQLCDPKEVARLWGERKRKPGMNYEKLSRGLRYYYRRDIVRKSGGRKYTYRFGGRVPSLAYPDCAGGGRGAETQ
A digest of the protocol:
as §1

Chain of ETV5 (P41161 whole entry): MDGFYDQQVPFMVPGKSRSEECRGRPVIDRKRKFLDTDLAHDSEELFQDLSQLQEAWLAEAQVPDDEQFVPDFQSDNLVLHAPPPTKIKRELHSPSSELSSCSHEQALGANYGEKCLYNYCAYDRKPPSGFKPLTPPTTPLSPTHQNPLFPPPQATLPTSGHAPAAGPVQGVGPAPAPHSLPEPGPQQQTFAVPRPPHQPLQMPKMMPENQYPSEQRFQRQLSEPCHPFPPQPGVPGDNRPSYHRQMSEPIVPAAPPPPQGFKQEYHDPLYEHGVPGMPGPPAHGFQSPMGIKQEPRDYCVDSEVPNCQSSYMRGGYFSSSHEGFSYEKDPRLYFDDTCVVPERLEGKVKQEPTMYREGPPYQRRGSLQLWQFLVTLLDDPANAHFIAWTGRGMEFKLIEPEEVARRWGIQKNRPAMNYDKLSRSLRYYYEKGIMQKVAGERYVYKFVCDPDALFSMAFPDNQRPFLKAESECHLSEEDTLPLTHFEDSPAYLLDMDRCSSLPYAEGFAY
Chain of ELF1 (P32519 whole entry): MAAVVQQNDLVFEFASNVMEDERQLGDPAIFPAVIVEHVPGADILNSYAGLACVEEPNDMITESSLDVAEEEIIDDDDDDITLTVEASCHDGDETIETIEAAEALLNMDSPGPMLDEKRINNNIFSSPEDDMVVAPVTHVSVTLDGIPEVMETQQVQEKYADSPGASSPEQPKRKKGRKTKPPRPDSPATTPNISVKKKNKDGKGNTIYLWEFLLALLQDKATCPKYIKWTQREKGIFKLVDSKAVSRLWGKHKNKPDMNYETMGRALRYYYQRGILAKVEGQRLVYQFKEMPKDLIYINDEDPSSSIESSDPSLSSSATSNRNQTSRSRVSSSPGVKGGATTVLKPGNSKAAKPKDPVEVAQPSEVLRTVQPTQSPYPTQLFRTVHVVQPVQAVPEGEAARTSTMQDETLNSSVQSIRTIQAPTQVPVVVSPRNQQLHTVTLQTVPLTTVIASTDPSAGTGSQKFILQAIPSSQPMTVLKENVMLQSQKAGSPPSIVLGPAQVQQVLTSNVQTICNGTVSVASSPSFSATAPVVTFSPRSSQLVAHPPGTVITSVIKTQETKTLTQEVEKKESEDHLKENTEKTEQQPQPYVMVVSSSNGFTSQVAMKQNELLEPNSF
Chain of ELF4 (Q99607 whole entry): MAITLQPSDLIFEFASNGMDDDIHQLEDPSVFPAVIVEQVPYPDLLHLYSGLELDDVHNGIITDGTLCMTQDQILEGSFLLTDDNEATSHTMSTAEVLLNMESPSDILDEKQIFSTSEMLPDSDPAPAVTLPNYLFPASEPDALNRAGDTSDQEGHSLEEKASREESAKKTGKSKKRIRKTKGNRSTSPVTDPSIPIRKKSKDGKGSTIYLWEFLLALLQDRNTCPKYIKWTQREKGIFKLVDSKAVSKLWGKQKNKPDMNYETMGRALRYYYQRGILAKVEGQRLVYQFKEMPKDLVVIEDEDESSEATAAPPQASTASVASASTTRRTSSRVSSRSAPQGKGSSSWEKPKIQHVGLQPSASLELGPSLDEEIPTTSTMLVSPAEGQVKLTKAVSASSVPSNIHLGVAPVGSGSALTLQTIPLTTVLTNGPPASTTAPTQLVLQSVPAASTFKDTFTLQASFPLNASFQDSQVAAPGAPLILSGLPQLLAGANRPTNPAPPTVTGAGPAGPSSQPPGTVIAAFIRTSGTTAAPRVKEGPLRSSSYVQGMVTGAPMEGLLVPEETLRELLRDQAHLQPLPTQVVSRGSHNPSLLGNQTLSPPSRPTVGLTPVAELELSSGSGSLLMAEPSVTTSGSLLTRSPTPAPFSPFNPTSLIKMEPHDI
Chain of SPIB (Q01892 whole entry): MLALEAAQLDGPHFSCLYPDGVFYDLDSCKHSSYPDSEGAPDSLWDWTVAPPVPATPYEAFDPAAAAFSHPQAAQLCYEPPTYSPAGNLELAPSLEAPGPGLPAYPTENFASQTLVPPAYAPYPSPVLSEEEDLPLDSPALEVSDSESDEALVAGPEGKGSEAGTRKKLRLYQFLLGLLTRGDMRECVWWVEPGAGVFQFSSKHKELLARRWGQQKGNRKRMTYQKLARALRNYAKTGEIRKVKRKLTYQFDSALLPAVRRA

In the case of GTACTC, the binding signal with FLI1 is 1.06 fold enrichment (6-mer frequency, TF over GST control); with ELK1, 1.09 fold enrichment (6-mer frequency, TF over GST control); with GABPA, 1.16 fold enrichment (6-mer frequency, TF over GST control); in the assay with ERG it was 1.09 fold enrichment (6-mer frequency, TF over GST control); with ELF1 it was 1.16 fold enrichment (6-mer frequency, TF over GST control); in the assay with EHF, 1.08 fold enrichment (6-mer frequency, TF over GST control). In addition, the binding signal with SPI1 was 1.01 fold enrichment (6-mer frequency, TF over GST control); with ELK3, 1.18 fold enrichment (6-mer frequency, TF over GST control); with FEV, 1.11 fold enrichment (6-mer frequency, TF over GST control); with ETV5, 1.19 fold enrichment (6-mer frequency, TF over GST control); with SPIC, 1.06 fold enrichment (6-mer frequency, TF over GST control); with ELF4, 1.12 fold enrichment (6-mer frequency, TF over GST control). In addition, the binding signal with ELK4 is 1.03 fold enrichment (6-mer frequency, TF over GST control); with ELF3, 1.07 fold enrichment (6-mer frequency, TF over GST control); with ETV1, 1.1 fold enrichment (6-mer frequency, TF over GST control).
With TGGCCC, the binding signal was 1.02 fold enrichment (6-mer frequency, TF over GST control) in the assay with FLI1; 1.13 fold enrichment (6-mer frequency, TF over GST control) with ELK1; 1.24 fold enrichment (6-mer frequency, TF over GST control) with GABPA; 1.13 fold enrichment (6-mer frequency, TF over GST control) with ERG; 1.05 fold enrichment (6-mer frequency, TF over GST control) in the assay with ELF1; 1.02 fold enrichment (6-mer frequency, TF over GST control) in the assay with EHF. Moreover, the binding signal was 1.17 fold enrichment (6-mer frequency, TF over GST control) with SPI1; 1.12 fold enrichment (6-mer frequency, TF over GST control) in the assay with SPIB; 1.16 fold enrichment (6-mer frequency, TF over GST control) in the assay with ELK3; 1.09 fold enrichment (6-mer frequency, TF over GST control) with FEV; 1.12 fold enrichment (6-mer frequency, TF over GST control) with ETV5; 1.18 fold enrichment (6-mer frequency, TF over GST control) with SPIC. Besides, the binding signal in the assay with ELF4 is 1.14 fold enrichment (6-mer frequency, TF over GST control); with ELK4, 1.19 fold enrichment (6-mer frequency, TF over GST control); in the assay with ETV2, 1.18 fold enrichment (6-mer frequency, TF over GST control); with ETV1, 1.15 fold enrichment (6-mer frequency, TF over GST control).
